The list is not random: actives were taken first. Their share in the collection is about 2.4%.
D2 PAM-1 – D2 dopamine receptor (human) potentiation; HEK293 T-REx D2, calcium flux, EC20 dopamine potentiation; 0.34% of 340,000 active; AID 485347; potentiation, % at 10 µM; P14416;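 active = potentiation over 3 SD above the plate norm, cut at about 30% in these data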; also: 0% is about no effect
Target sequence (P14416 whole entry, looked up): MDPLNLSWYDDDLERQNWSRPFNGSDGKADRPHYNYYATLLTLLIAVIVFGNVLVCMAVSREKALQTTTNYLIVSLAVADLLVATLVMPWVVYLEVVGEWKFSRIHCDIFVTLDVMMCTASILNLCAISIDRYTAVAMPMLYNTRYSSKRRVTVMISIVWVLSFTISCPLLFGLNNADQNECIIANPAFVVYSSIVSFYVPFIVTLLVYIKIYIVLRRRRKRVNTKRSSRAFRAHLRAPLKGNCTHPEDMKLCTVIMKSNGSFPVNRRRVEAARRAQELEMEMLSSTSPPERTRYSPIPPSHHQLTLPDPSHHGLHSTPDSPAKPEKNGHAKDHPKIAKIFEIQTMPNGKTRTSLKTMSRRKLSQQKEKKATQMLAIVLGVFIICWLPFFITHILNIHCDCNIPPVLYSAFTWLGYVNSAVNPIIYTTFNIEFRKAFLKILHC
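Potentiation of an EC20 dopamine calcium response is measured in a force-coupled, tetracycline-inducible Hek293 Trex D2 line. Compound-only kinetic reads over 180 s flag agonists before dopamine addition.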
D2 antag – D2 dopamine receptor (human) antagonism; P14416; HEK293 TREx D2 cells, calcium flux, dopamine EC80; inhibition, % at 10 µM; 2% of 340,000 active; in the data active = inhibition above about 30%; inactive = below that, where a call was filed; also: 0% is about no effect
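In this primary screen, negative modulation is detected by tracking calcium flux after an EC80 dopamine challenge in inducible HEK293 T-REx D2 cells preexposed to test compound for 180 s.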
D2 ag-1 – agonists of human D2 dopamine receptor (beta-arrestin). P14416. DiscoveRx PathHunter D2 beta-arrestin, luminescence, 90 min; 100% = 57 uM dopamine signal. activation, % (test concentration not listed). 0.084% of 360,000 active; in the data active = activation above about 40%
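Agonist mode: compounds alone added to overnight-plated D2 PathHunter cells for 90 min at 37 C, with 57 uM final dopamine (EC100) defining full response. Beta-arrestin recruitment detected by chemiluminescent reagent, read after 1 h at ambient temperature.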
D2 PAM-2 – positive allosteric modulators of human D2 dopamine receptor; AID 624464; P14416; DiscoveRx D2 beta-arrestin cells, luminescence, 90 min; 100% = 57 uM dopamine signal; 0.23% of 360,000 active; potentiation, % (concentration not given with the values); in the data active = potentiation above about 50%
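PathHunter beta-arrestin assay in DiscoveRx D2 cells. Compounds were added with an EC20 of dopamine (50 nM final) for 90 min at 37 deg C. Luminescence was read 1 h after detection reagent, with 57 uM dopamine as the EC100 control.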
D2 ag-2 – activates the human D2 dopamine receptor; P14416; activation, % at 2 µM; 0.53% of 340,000 active; HEK293 T-REx D2 cells, calcium flux agonist mode;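 active = activation over 3 SD above normal in the single-dose calcium agonist read, cut at about 30% in these data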; also: 0% is about no effect
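Tetracycline-induced HEK293 T-REx cells with force-coupled D2 receptor, plated overnight at 30 C, loaded with no-wash calcium dye. After a 10 s baseline, compound was pin-added and calcium flux read kinetically for 180 s; calcium rises flagged agonists.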
* marks the source's active call; other numbers are inactive results; / = not tested or not shown.

SMILES | D2 PAM-1 | D2 antag | D2 ag-1 | D2 PAM-2 | D2 ag-2
N=c1oc2ccc(Br)cc2cc1C(=O)NCc1ccc(F)cc1 | -3.6 | 8.5 | -3.8 | -8.5 | -0.5
Cc1ccc(S(=O)(=O)NCCc2nnc(SCc3cccnc3)n2C)cc1 | 32.9* | 11.3 | -0.8 | -6.1 | -0.4
CCc1ccccc1NC(=O)c1sc(-n2nc(C)c(Cc3ccc4c(c3)OCO4)c2C)nc1C | -10.5 | / | / | / | 0.9
CCOc1ccc(NC(=O)Cn2nnc(C(=O)NCCc3ccc(OC)c(OC)c3)c2N)cc1 | 6.3 | 4.8 | -2.3 | 18.2 | -0.6
O=C1CC(c2ccco2)CC(O)=C1C=NCCN1CCN(C2CC(=O)N(c3ccccc3)C2=O)CC1 (stereo unspecified) | 47.2* | -7.5 | 0.6 | -1.4 | -0.1
O=C(C1CC1)N1CCc2cc(Br)cc(S(=O)(=O)N3CCOCC3)c21 | / | / | 0.1 | 24.9 | /
Cc1nc(NCc2ccco2)[nH]c(=O)c1CCC(C)C | / | 30.3* | 12.0 | 11.2 | 3.4
O=C(NCCNC(=O)c1ccc(-c2cccc(Cl)c2)o1)c1cnccn1 | / | / | 1.8 | -13.9 | /
CCOC(=O)c1ccc(NC(=O)CC2C(=O)N(c3cccc(OC)c3)C(=O)N2Cc2cccnc2)cc1 (stereo unspecified) | -3.4 | / | / | / | -0.2
COC(=O)c1c(NS(=O)(=O)c2cccs2)sc2c1CCCC2 | 9.3 | 41.4* | -2.1 | -2.5 | 0.0
CC(C)N1CCN(Cc2ccccc2-c2ccco2)CC1CCO (stereo unspecified) | 4.6 | -11.9 | -1.5 | -1.0 | -1.5
O=C(O)c1nn2cc(CCO)cnc2c1Cl | 33.5* | -6.2 | 0.7 | -5.3 | 1.0
COC(=O)CCCCCNc1ccc(C(=O)OC)cc1N | -33.6 | -5.2 | -1.2 | 7.7 | 36.6*
CCOc1cccc(C2CC(=O)Nc3cc4c(cc32)OCCO4)c1 (stereo unspecified) | 8.5 | / | / | / | 2.0
c1ccc(CNc2cnccn2)cc1 | 40.8* | 10.9 | 0.8 | -3.0 | -0.5
CN1CCN(C(=O)Cn2c(-c3cccs3)cc3cc(Cl)ccc32)CC1 | 8.5 | / | / | / | -1.1
CN(C)CCC=C1c2ccccc2CCc2ccccc21 | -29.4 | 63.6* | -4.0 | -36.0 | -0.4
CN(C)CCC=C1c2ccccc2C=Cc2ccccc21 | -17.3 | 49.1* | 4.9 | -27.7 | -0.4
CCc1ccccc1OCCSc1nnc(-c2cc(OC)c(OC)c(OC)c2)o1 | -0.1 | / | / | / | -0.7
O=C1C2CCCN2C(=O)N1CCCCN1CCN(c2ccc(F)cc2)CC1 (stereo unspecified) | -20.5 | 39.6* | -0.1 | -22.8 | 12.3
COc1ccc(OCc2cc(/C=N\NC(=O)c3ccccc3)ccc2OC)cc1 | -1.0 | 12.1 | 2.4 | 5.5 | 0.5
O=C(c1ccc(S(=O)(=O)Nc2ccccc2Cl)cc1)N1CCCC1 | / | / | 0.0 | -0.7 | /
COc1ccc(C(=O)NCCSCc2cccc(Cl)c2)cc1OC | -1.3 | 32.0* | -5.5 | -8.4 | -0.2
O=C(O)c1cc(S(=O)(=O)Nc2cccc(Oc3ccccc3)c2)ccc1Br | 38.9* | 11.9 | -2.1 | -3.9 | -2.3
COc1cc(NC(=O)CSc2nc(C)c(C)c(C)n2)cc(OC)c1 | 6.1 | 48.3* | -2.5 | -2.2 | -0.6
SMILES | D2 PAM-1 | D2 antag | D2 ag-1 | D2 PAM-2 | D2 ag-2
CSc1nc(N2CCN(Cc3ccc4c(c3)OCO4)CC2)c2ccccc2n1 | -21.2 | 37.9* | 0.8 | -9.9 | -0.2
Cc1ccc(S(=O)(=O)N2CCc3cc(C(=O)Nc4c(F)cccc4F)ccc32)cc1 | -2.7 | / | / | / | 0.0
COc1ccccc1N1CCN(S(=O)(=O)CCNC(=O)COc2ccc(C(C)C)cc2)CC1 | -0.1 | / | / | / | -1.7
COc1ccc(C(=O)NCc2cccnc2)cc1Br | -4.8 | -2.0 | -1.8 | -6.7 | 0.6
CCN1CCc2c(sc(NC(=O)CSc3ccccc3)c2-c2nc3ccccc3s2)C1 | -23.0 | / | / | / | /
Cc1cccc(NC(=O)Cn2nnc(C(=O)NCc3ccco3)c2N)c1 | -5.8 | 34.4* | -4.0 | -3.6 | 1.9
Cc1cccc(CCNC(=O)c2ccc3c(c2)nc2n3CCCCC2)c1 | -0.5 | / | / | / | /
CCOC(=O)c1ccccc1NC(=O)N(Cc1ccc(C)cc1)Cc1cccn1-c1nnc(N2CCCC2=O)s1 | 9.5 | / | / | / | 0.2
COc1ccc(NC(=O)C2CCN(S(=O)(=O)c3cccc(-c4noc(C)n4)c3)CC2)cc1OC | -9.1 | / | / | / | /
CCC(C)n1c(SCc2ccc(F)cc2Cl)nc2ccsc2c1=O (stereo unspecified) | 1.7 | / | / | / | 1.1

Assay outcomes as filed in PubChem BioAssay.
